# Results: the supplement of paper PMC10338343
# ± gives the standard deviation.
# Test system: MILI (PIWIL2) piRISC loaded with piRNA #1 (26 nt)
# Assay: pre-steady-state target cleavage rate (min^-1); guide: piRNA #1 5'p-UGAGGUAGUAGGUUGUAUAGUAUCCA; MIWI and MILI are mouse PIWI proteins and EfPiwi is from a freshwater sponge; tags in brackets are library labels; higher = faster piRNA-guided slicing of the target
# Settings: auxiliary factor: 500 nM mouse GTSF1
# Summary of the method: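 A transcribed, DNA-blocked target RNA library (0.1 nM) and 1 nM active affinity-purified piRISC bearing one synthetic guide were incubated in HEPES–potassium acetate buffer at 33 °C for 0–8 or 0–960 min, either with or without 500 nM GTSF1 partner protein. Uncleaved targets were sequenced, normalised to depth and to weakly complementary targets, and pooled over three trials, with k3 capped at 0.0001 min^-1. The pre-steady-state cleavage rate was derived with a burst-and-steady-state fit.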
row,Sequence,pre-steady-state target cleavage rate
1,GGAGACCUAUGAAUACAUCCUACUACCUGA,0.00353 ± 0.002
2,GGAGACCUAUGAAUAUAACCUACUACCUCA,0.0081 ± 0.0024
3,GGAGACCUAUCUAUACAACCUACUAGCCUCA,0.147 ± 0.02
4,GGAGACCUAUGAUAUGAACCUAGAUGGAGA [g9:g14:cont:t1A],< 0.0001
5,GGAGACCUAACUAUACAACCUACUAGCACA,0.00779 ± 0.0065
6,GGAGACCUAACUAUACAAGCAACUACCUCA,0.00654 ± 0.0041
7,GGAGUGGAUACUUUACAACCUAGUACCUCA,0.0239 ± 0.0053
8,GGAGACCUAUCUAUACAACCUACUUCCUCA,0.0646 ± 0.012
9,GGAGACCUAUGAAUACAACCGACUACCUCA,0.00328 ± 0.003
10,GGAGACCUAUGAAUACAAGCUUCUACCUCA,0.0038 ± 0.002
11,GGAGACCUAUCAUAUACAACCUACUACCUCA,0.0423 ± 0.0085
12,GGAGACCUAUGAUAUGUUGCUACUUCCACA,< 0.0001
13,GGAGUGGAUACUUUACAACCUACUACGUCA,0.0457 ± 0.0058
14,GGAGACCUAUGAUAUCAACUCUACUACCUCA,< 0.0001
15,GGAGAGGUUACUAUACUACCUACUACCUCA,0.151 ± 0.011
16,GGAGUGGAUACUAUUCAACCUACUUCCUCA,0.00253 ± 0.002
17,GGAGACCUAACUAUAGCAACCUACUACCUCA,0.0973 ± 0.023
18,GGAGACCUAUCUAUUCAUCCUACUACCUCA,0.172 ± 0.021
19,GGAGACCUAACUAGACAACCUACUACCUCA,0.0997 ± 0.02
20,GGAGACCUAUGAUAACAACCUACGACCUCA,0.0039 ± 0.0025

row,Sequence,pre-steady-state target cleavage rate
1,GGAGACCUAUGAUUACAACCUACUACCUCG [g2:g17:cont:t1G],0.00649 ± 0.0032
2,GGAGACCUAUGAUAUCAAGCUACAACCUCA,0.00699 ± 0.0025
3,GGAGACCUUACUAUACAAACUACUACCUCA,0.204 ± 0.014
4,GGAGACCUAUGUAUACCAACCUACUACCUCA,0.00297 ± 0.003
5,GGAGACCUUACAAUACAACCUAGUACCUCA,0.043 ± 0.013
6,GGAGACCUAUCUAUACAACCUACAACCUGA,0.0151 ± 0.0061
7,GGAGACCUAUGUAUACAACCUACCACCUCA,0.0347 ± 0.0083
8,GGAGACCAUACUAUAGAACCUACUACCACA,0.0789 ± 0.021
9,GGAGACCUAUCUAUACAACCUACUACUCUCA,0.194 ± 0.021
10,GGAGACCUAUGAUUACAACGUACAACCUCA,0.00532 ± 0.0027
11,GGAGACCUAUCUAUACCACCUACUACCUCA,0.095 ± 0.017
12,GGAGACCUUAGUAUACAUCCUACUACCUCA,0.126 ± 0.018
13,GGAGACCAUACUAUAGAAGCUACUACCUCA,0.0882 ± 0.013
14,GGAGUGGAUACUAUACAACGUUCUACCUCA,0.00599 ± 0.0017
15,GGAGAGGAUACUAUAGUACCUACUACCUCA,0.159 ± 0.012
16,GGAGACCUAAGUAUACAUCCUACUACCUCA,0.0911 ± 0.0089
17,GGAGAGGAUACUAUACAACCUACAUGCUCA,0.00576 ± 0.003
18,GGAGAGGAUAGAUUACAACCUACUACCUCA,0.0529 ± 0.0086
19,GGAGACCUAACUAUACAACCUACUUGCUCA,0.18 ± 0.062
20,GGAGACCUAUCUAUACACCCUACUACCUCA,0.0257 ± 0.006
